This is an account of results in PubChem BioAssay AID485272 (The Scripps Research Institute Molecular Screening Center, 2010).

Screen size: about 330,000 compounds; about 1,300 (0.39%) were called active.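 Rule for the calls: active = percent inhibition above a cutoff equal to the mean of all tested compounds plus 3 SD (cut at about 15% in these data); inactive = the rest.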 Only a selection was taken, and actives are over-represented in it overall.

The assay deals with Protein-arginine deiminase type-4 (Homo sapiens) (UniProt Q9UM07). As to the kind of experiment: protein arginine deiminase 4 enzyme blockade – biochemical, fluorescence polarization, 1536-well format, primary screen (AID 485272).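 Note: 0% = PAD4 with RCA probe and DMSO and 100% = probe without PAD4.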 To be noted: recombinant PAD4, RCA probe fluorescence polarization; at 6.36 µM; stronger effect = higher value. Background: In fluorescence polarisation assays a small probe gives low polarisation when free and higher when bound to something large.
Sequence of Protein-arginine deiminase type-4 (Homo sapiens) (Q9UM07 whole entry, looked up): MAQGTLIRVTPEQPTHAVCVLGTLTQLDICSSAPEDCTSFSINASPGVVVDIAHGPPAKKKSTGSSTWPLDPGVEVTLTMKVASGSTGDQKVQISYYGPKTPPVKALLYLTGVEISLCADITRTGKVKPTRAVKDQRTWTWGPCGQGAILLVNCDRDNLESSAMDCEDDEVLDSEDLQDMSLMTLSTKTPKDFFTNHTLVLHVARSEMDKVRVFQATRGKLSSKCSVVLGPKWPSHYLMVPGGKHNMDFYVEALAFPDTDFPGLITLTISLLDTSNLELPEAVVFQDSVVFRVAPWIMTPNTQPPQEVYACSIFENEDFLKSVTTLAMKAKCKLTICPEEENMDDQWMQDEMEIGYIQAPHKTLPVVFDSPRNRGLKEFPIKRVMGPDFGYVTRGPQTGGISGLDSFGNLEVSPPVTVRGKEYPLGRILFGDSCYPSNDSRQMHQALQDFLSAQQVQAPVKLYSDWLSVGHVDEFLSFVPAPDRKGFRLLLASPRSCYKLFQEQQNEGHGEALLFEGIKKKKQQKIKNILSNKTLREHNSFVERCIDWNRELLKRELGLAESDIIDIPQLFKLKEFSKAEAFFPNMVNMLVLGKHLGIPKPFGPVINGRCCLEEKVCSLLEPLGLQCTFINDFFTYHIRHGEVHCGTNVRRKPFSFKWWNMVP
Broadly, the inhibition is the relative decrease from the control value, in per cent. Take `C/C(=N\NC(=O)c1ccoc1C)c1ccccc1O`: the inhibition was -6.31% (inactive).
In the case of `O=C(Nc1ccc([N+](=O)[O-])cc1)C1(c2ccccc2)CCOCC1` it was -2.28% (inactive); in that of `COc1ccc(S(=O)(=O)N2CCOCC2)cc1NC(=O)CSc1ncnc2ccccc12`, 18.5% (active); in that of `CCOC(=O)CSc1nncc2ccc(OC)c(OC)c12`, -1.97% (inactive).
With `COc1ccc(OCc2ccc(-c3nc4ccccc4c(=O)n3N)o2)cc1` the figure was 1.08% (inactive); with `O=C(CCn1c(SCC(=O)c2ccccc2)nc2ccccc2c1=O)NCc1ccc(F)cc1`, 67.8% (active).
On to `Cc1ccc(-c2nn(-c3ccccc3)cc2/C=C/C(=O)Nc2cccc(S(N)(=O)=O)c2)cc1`, for which the inhibition is -9.63% (inactive).
Consider `O=C(Nc1ccc2oc(-c3ccccc3F)nc2c1)c1ccco1`, for which the inhibition was -5.36% (inactive).
For the compound `O=Cc1c(NCCc2cccc(F)c2)c2ccccc2[nH]c1=O`, the inhibition is -4.74% (inactive).
For the compound `O=C(NCc1ccccn1)c1ccc2nc(-c3ccco3)c(-c3ccco3)nc2c1`, the inhibition is 7.09% (inactive).
In the case of `Cn1cccc1/C=C1\SC(=S)N(NC(=O)c2ccc(Cl)cc2)C1=O` it was -18.5% (inactive); in that of `Cc1nn(Cc2ccccc2)c(C)c1CNC(=O)c1ccc(F)c(S(=O)(=O)N2CCOCC2)c1`, 27.9% (active).
With `C[C@H](CO)N1C[C@H](C)[C@@H](CN(C)Cc2ccc(-c3ccccc3)cc2)Oc2ccc(NC(=O)Cn3cnnn3)cc2C1=O` the figure was -5.03% (inactive); with `CC(=O)N(CN1C(=O)C2C3C=CC(C3)C2C1=O)c1cccc(Cl)c1` (configuration not stated), -2.02% (inactive).
In the case of `CC(C)C(NC(=O)OCc1ccccc1)C(=O)OCC(=O)N1C(C)CCCC1C` (configuration not stated) it was 2.54% (inactive); in that of `Cc1ccc(C2CC(c3cccc(NS(C)(=O)=O)c3)=NN2S(C)(=O)=O)cc1` (configuration not stated), -2.1% (inactive); in that of `Cc1c(-c2nn(C)c(=O)c3ccccc23)oc2ccc(F)cc2c1=O`, 35.8% (active).
For the compound `Nc1ccc(Nc2ccccc2)cc1`, the inhibition was 20.8% (active).
With `COc1ccc(S(=O)(=O)N2CCOCC2)cc1NC(=O)COc1ccccc1` the figure was 6.68% (inactive).
With `COc1ccccc1C1C(C#N)=C(N)Oc2c1c(-c1ccccc1)nn2-c1ccccc1` (configuration not stated) the figure was 33.4% (active).
Turning to `Cc1cc(N=Nc2ccc3ccccc3c2)ccc1O`, the inhibition was 1.91% (inactive).
For `CC(=O)Nc1ccc(SCC(=O)Nc2ccccc2Oc2ccccc2)cc1`, the inhibition is 2.48% (inactive).
In the case of `CCOC(=O)N1CCC(NC(=O)CCc2ccccc2)CC1` it was 1.67% (inactive).
As for `O=C(CSc1nc2ccccc2c(=O)n1Cc1ccc(F)cc1)NCC1CCCO1` (configuration not stated), the inhibition is -1.2% (inactive).
In the case of `CC(=O)c1cccc(NC(=O)N2CCCC2C(=O)NCCC(C)C)c1` (configuration not stated) it was -0.58% (inactive); in that of `CCCCCN(C(=O)CCC(=O)OCC(=O)NC1CCC(C)CC1)c1c(N)n(CCCC)c(=O)[nH]c1=O` (configuration not stated), -1.97% (inactive); in that of `CC(=O)Nc1ccc(N2C(=O)CCC2=O)cc1C`, 1.44% (inactive).
With `O=C(Nc1ccc(S(=O)(=O)N2CCCCCC2)cc1)c1c(F)cccc1F` the figure was -3.98% (inactive).
With `CCCCNC(=O)CCNC(=O)c1ccc(C(C)(C)C)cc1` the figure was 2.29% (inactive); with `CC1(OC(=O)C2CCCC2)C(=O)C=C2C=C(c3ccc(C#N)cc3)OC=C2C1=O` (configuration not stated), 4.94% (inactive).
Take `CC(C)CNC(=S)NC(=O)c1ccc(Cl)cc1`: the inhibition was 3.77% (inactive).
In the case of `Cc1cc(C)cc(NC(=O)CN2C(=O)c3ccccc3C2=O)c1` it was 4.21% (inactive).
In the case of `Nc1ccc2nc3c(=O)[nH]c(=S)[nH]c3nc2c1` it was 31.8% (active).
Consider `COc1cc(SC#N)ccc1N=Cc1c(C)[nH]n(-c2ccc(C)cc2)c1=O`, for which the inhibition was 27.3% (active).
With `COc1ccccc1C(=O)N/C(=C/c1ccc2c(c1)OCO2)C(=O)Nc1cccc(C(=O)O)c1` the figure was 4.24% (inactive).
In the case of `CC(NCCO)C(=O)C12CC3CC(CC(C3)C1)C2` (configuration not stated) it was -1.18% (inactive).
In the case of `Cc1nn(-c2ccccc2)c(C)c1NC(=O)CCl` it was 1.95% (inactive).
`Clc1ccc(C2=CSC3=Nc4cccc5cccc(c45)N23)cc1`: the inhibition was 15.1% (active).
With `COc1ccc([C@@H]2[C@@H]3C(=O)N(C(C)(C)C)C(=O)[C@@H]3[C@]3(Cc4ccccc4)C(=O)N(c4cccc(Br)c4)C(=O)N23)cc1` the figure was 0.18% (inactive); with `COC(=O)C1=C(C)NC(=S)NC1c1ccc(OCC(=O)N2CC(C)OC(C)C2)c(OC)c1` (configuration not stated), -1.31% (inactive); with `Cc1cc(=O)[nH]c(SCc2cccc(F)c2)n1`, 3.23% (inactive).
Turning to `Cc1[nH]n(-c2ccc([N+](=O)[O-])cc2)c(=O)c1C=NCCN1CCN(C(=O)c2ccccc2F)CC1`, the inhibition was -1.51% (inactive).
In the case of `Cc1ccc(N=C2NC(=O)c3cccc([N+](=O)[O-])c32)cc1` it was -1.46% (inactive); in that of `CC1=NN(C(C)C)C(=O)C1`, -8.28% (inactive).
As to `CCn1c(SCC(=O)Nc2sc(C)c(C)c2C#N)nnc1C1CC1`, the inhibition was -2.74% (inactive).
As for `CCC(CO)Oc1cc(NC(=O)c2ccc(Cl)cc2)c2ncn(C(C)C)c2c1` (configuration not stated), the inhibition was -2.59% (inactive).
With `CCOC(=O)c1ccc(NNC(C)=O)c([N+](=O)[O-])c1` the figure was -2.2% (inactive); with `Cc1cc2c(cc1C)N(C(=O)CN1C(=O)c3ccccc3C1=O)C(C)(C)c1ssc(=S)c1-2`, 44.1% (active).
Turning to `C#CCOCCOCCOCCNc1nc(N2CCN(C(=O)C([C@@H](C)O)n3cc([C@@H](N)CCCCN)nn3)CC2)nc(N2CCN(C(=O)[C@H](CCCCN)n3cc(CN)nn3)CC2)n1` (some centres not stated), the inhibition is 4.78% (inactive).
On to `CCOC(=O)N1CCN(C(=O)c2ccccc2N(Cc2ccccc2)S(=O)(=O)c2ccc(OC)cc2)CC1`, for which the inhibition is -4.41% (inactive).
As for `O=C(CN1CCCCCC1)Nc1ccc(Br)cc1[N+](=O)[O-]`, the inhibition is 0.42% (inactive).
With `Cc1ccc2c(c1)-c1c(ssc1=S)C(C)(C)N2C(=O)CN1C(=O)c2ccccc2C1=O` the figure was 0.29% (inactive); with `CCC(CO)Oc1cc(NC(=O)c2cccc(F)c2)c2ncn(C(C)C)c2c1` (configuration not stated), 3.9% (inactive); with `C=C1CCC(N(O)c2cc(C)on2)C(=C)CCC2C1CC2(C)C` (configuration not stated), -6.2% (inactive).
In the case of `COCC(C)n1c(C)cc(C(=O)CSc2cc(C)c3ccccc3n2)c1C` (configuration not stated) it was -0.49% (inactive); in that of `O=C(NCCCO)c1cc2c([nH]c3ccccc32)c(-c2ccc(F)cc2)n1`, 35.7% (active).
In the case of `O=C(CN1C(=O)CCS(=O)(=O)c2ccccc21)NCc1ccc(F)cc1` it was -1.88% (inactive); in that of `CC(=O)Nc1ccccc1Sc1ccc2c3c(cccc13)C(=O)N(c1ccc(C)cc1)C2=O`, 1.13% (inactive).
Regarding `O=C(NCC1CCCO1)c1cc2c([nH]c3ccccc32)c(-c2ccc(F)cc2)n1` (configuration not stated), the inhibition is 66.5% (active).
With `COc1ccc(NC(=O)CSc2nc3ccccc3c(=O)n2C)cc1` the figure was -0.44% (inactive); with `COc1ccccc1N1CC(C(=O)NCCN2C(=O)S/C(=C\c3cccnc3)C2=O)CC1=O` (configuration not stated), 1.63% (inactive); with `Cc1nc2ccccc2nc1N/N=C/c1ccc(O)cc1O`, -3.07% (inactive).
Turning to `COC(=O)c1ccc(NC(=O)CSc2nncc3ccc(OC)c(OC)c23)cc1`, the inhibition was 26.1% (active).
With `COc1ccccc1NC(=S)NC(=O)C(C)C` the figure was -0.01% (inactive); with `O=C(O)CC(SCC(=O)Nc1ccc(Br)cc1)C(=O)O` (configuration not stated), 1.63% (inactive).
With `N#CC1=C(N)C(C#N)(C#N)[C@H](c2ccsc2)[C@H]2COCC=C12` the figure was -0.34% (inactive); with `CN1c2ccc(C=O)c3c(C=O)ccc(c23)N(C)C1(C)C`, 54.5% (active).
In the case of `Cc1cc(Nc2ccccc2)n(C(=O)c2ccc(N)cc2)n1` it was -3.04% (inactive).
On to `COC(=O)CCCC1=CC2=CC(=O)C(C)(OC(=O)c3cccs3)C(=O)C2=CN1CC1CC1` (configuration not stated), for which the inhibition was 18.5% (active).
Take `CCC(C(=O)OC)n1cnc2scc(-c3ccc(C)cc3)c2c1=O` (configuration not stated): the inhibition is 0.23% (inactive).
With `O=C(Nc1ccc(N2CCOCC2)cc1)c1cccc(S(=O)(=O)N2CCOCC2)c1` the figure was -3.19% (inactive); with `Oc1ccc(N=Cc2sc3ccccc3c2Cl)cc1`, 19.9% (active).
In the case of `Nc1scc[n+]1Cc1cccc2cccnc12` it was -3.55% (inactive).
With `CCC(C)NC(=O)Cn1nc(C(F)(F)F)c2c1CCC2` (configuration not stated) the figure was 0.61% (inactive); with `CCOc1ccc(NS(=O)(=O)c2ccc(Cl)c(C(=O)N(C)Cc3cccnc3)c2)cc1`, 6.71% (inactive).
In the case of `N#C/C(=C(/O)Cc1cccc2ccccc12)c1nc2ccccc2s1`, the inhibition was -0.3% (inactive).
With `CCOC(=O)N1CCC(c2cc(=O)n(-c3ccccc3)[nH]2)CC1` the figure was 55.1% (active).
Regarding `CC(C)CNC(=O)CC(NCC(C)C)C(=O)O` (configuration not stated), the inhibition is -2.65% (inactive).
In the case of `CCOC(=O)N1CCC(NC(=O)COc2cc(=O)n(C)c3ccccc23)CC1` it was 3.7% (inactive).
In the case of `CC(C)n1cnc2c(NCc3ccccc3)cc(OCC3CCN(C)CC3)cc21` it was 16.8% (active).
In the case of `CN(C(=O)CN1C(=O)CCSc2ccc(S(=O)(=O)N3CCCC3)cc21)c1ccccc1` it was -3.61% (inactive); in that of `COc1ccc(-n2c(C)cc(C(=O)CN3C(=O)NC4(CCc5ccccc54)C3=O)c2C)cc1` (configuration not stated), 1.38% (inactive); in that of `CCOc1ccc(S(=O)(=O)N2CCN=C2Cc2ccccc2)cc1C`, 0.37% (inactive).
`Cc1ccc(C(=O)CSc2nc3ccccc3c(=O)n2N)o1`: the inhibition is 28.9% (active).
With `N#CCCN(C(=O)COC(=O)C1CCN(c2ccc(C(F)(F)F)cn2)CC1)c1ccc(F)cc1` the figure was -2.71% (inactive).
With `CNC(=O)c1ccsc1NC(=O)c1ccc(S(=O)(=O)N2CCOCC2)cc1` the figure was -4.29% (inactive); with `CC(C)C(=O)N1CC(=O)Nc2ccc(F)cc2C1c1ccc(F)cc1` (configuration not stated), 4.93% (inactive); with `O=C(NCC1CCCO1)c1ccc2ccccc2n1` (configuration not stated), 0.05% (inactive).
For `COc1ccccc1OCCCCCCN1CCN(C)CC1`, the inhibition is -0.69% (inactive).
With `COc1ccccc1OCCC(=O)OCC(=O)NC(=O)NC(C)(C)C` the figure was 6.96% (inactive).
With `O=C(CNC1CCCCC1)NCC1(c2ccccc2)CCCC1` the figure was -2.33% (inactive); with `CCc1ccccc1NC(=S)Nc1cc(OC)c(NC(=O)C(C)C)cc1OC`, 41.1% (active).
